A selection: hits, their analogues and other compounds. The true share with any hit is near 2.2%.
Ba/F3 V617F tox = loss of viability in JAK2V617F-driven Ba/F3 cells | Ba/F3 EpoR-JAK2V617F viability, ATP luminescence | inhibition, % at 5.6 µM | hit rate 1.1% among 220,000;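 active means inhibition above the campaign mean plus 3 SD over all tested compounds, cut at about 24% in these data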;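 further: cytokine-independent growth of Ba/F3 cells driven by EpoR plus mutant JAK2; 0% = DMSO-treated cells and 100% = JAK inhibitor I control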
BaF3 tox = parental Ba/F3 viability inhibition as JAK2V617F counter-screen. hit rate 1.1% among 220,000. AID 1486. inhibition, % at 5.6 µM. CellTiter-Glo ATP luminescence;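 active means inhibition above a per-campaign cutoff, the mean inhibition of all tested compounds plus 3 SD, cut at about 27% in these data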;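 further: 0% = DMSO wells and 100% = JAK Inhibitor I control wells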
IEC-6 cytotox = counter-screen for KLF5 inhibitors: cytotoxicity in IEC-6 cells; IEC-6 cytotoxicity, luminescence viability; inhibition, % at 5 µM; hit rate 0.78% among 290,000; in the data active means inhibition above about 22%;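 further: 0% = plate median of test compound wells and 100% = cytotoxic reference compound wells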
aSyn 5UTR inh = 5' untranslated region of α-synuclein, MLPCN primary screen; alpha-synuclein 5'UTR reporter, inhibitor activity; hit rate 0.82% among 300,000; inhibition, % (tested at 7.5 µM); in the data active means inhibition above about 60%;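 further: H4 neuroglioblastoma cells stably carrying SNCA 5'UTR luciferase fusion; 0% = DMSO wells and 100% = positive control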
APP 5UTR inh = APP translation inhibition | SH-SY5Y APP 5'UTR-luciferase reporter, luminescence | inhibition, % at 2 µM | hit rate 0.82% among 190,000 | AID 1285;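 active means inhibition above a set limit, derived from the sample mean plus 3 SD, cut at about 45% in these data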
KLF5 inhibitor = kruppel-like factor 5 inhibition. DLD-1 KLF5 promoter-luciferase reporter, luminescence. inhibition, % at 5 µM. hit rate 0.23% among 290,000. AID 1700;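 active means inhibition above a per-plate limit of that plate's mean compound inhibition plus 3 SD, cut at about 60% in these data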;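 further: 0% = DMSO wells and 100% = LY294002 at 200 µM; higher means less KLF5 promoter-driven luciferase light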
BaF3 parental 2 = counter-screen for JAK2V617F inhibitors: parental Ba/F3 viability inhibitors | shares compounds with Ba/F3 V617F tox | CellTiter-Glo luminescence; cells kept alive by added IL-3 | inhibition, % at 5.6 µM | hit rate 31% among 580 | AID 1520;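 active means cell growth inhibition above the hit limit set in the earlier mutant JAK2 cell screen, cut at about 27% in these data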;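 further: plate controls were DMSO-treated cells for no effect and JAK Inhibitor I control wells for full effect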
JAK2V617F conf = Ba/F3 EpoR-JAK2V617F viability loss, confirmation; inhibition, % at 5.6 µM; shares compounds with Ba/F3 V617F tox; CellTiter-Glo luminescence; hit rate 66% among 580;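 active means mean inhibition above the hit cutoff derived in the earlier primary screen, cut at about 25% in these data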;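 further: 0% = DMSO-treated cells and 100% = JAK inhibitor I control wells; higher means lower luminescence from reduced cell ATP and viability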
* marks the source's active call; other numbers are inactive results; nt = no result given.

SMILES	Ba/F3 V617F tox	BaF3 tox	IEC-6 cytotox	aSyn 5UTR inh	APP 5UTR inh	KLF5 inhibitor	BaF3 parental 2	JAK2V617F conf
O=C(NNC(=O)C12CC3CC(CC(C3)C1)C2)c1ccccc1[N+](=O)[O-]	nt	nt	1	29	nt	-6	nt	nt
Cc1cccc(N(Cc2ccccc2)C(=O)CCl)c1	57*	4	-3	-21	22	6	3	98*
COCCOC(=O)C1=C(C)N(c2ccccc2)C(=O)NC1c1cccc([N+](=O)[O-])c1 (stereo not drawn)	34*	12	-2	15	-9	-16	-3	9
O=C(CCl)Nc1ccc(N=Nc2ccccc2)cc1	28*	2	-5	-63	-31	-107	19	94*
CCN1C(=O)c2cccc3c(Cl)ccc(c23)C1=O	3	7	3	-9	-11	-3	nt	nt
COCCn1c(C)cc(C(=O)CSc2nnc(C)s2)c1C	-3	3	2	100*	-22	4	nt	nt
Cc1c(/N=C(\[O-])Nc2ccc(Br)cc2)sn[n+]1C	3	1	1	89*	nt	-121	nt	nt
Cc1ccc(S(=O)(=O)Nc2ccccc2-c2ccccc2NS(=O)(=O)c2ccc(C)cc2)cc1	-2	8	-3	-4	-3	13	nt	nt
COc1ccccc1N(CC(=O)NCC1CCCO1)C(=O)CNS(=O)(=O)c1ccc(Cl)cc1 (stereo not drawn)	-2	-1	1	-10	nt	-9	nt	nt
Cc1c(NC(=O)COC(=O)c2cc(-c3ccc(-c4ccccc4)cc3)nc3ccccc23)c(=O)n(-c2ccccc2)n1C	30*	21	2	-34	-100	-59	59*	72*
CC(C)CC(=O)NC(=S)NNC(=O)c1ccc([N+](=O)[O-])cc1	-4	7	-1	1	-8	-23	nt	nt
CCCCCCCC(=O)N/N=C(\C)c1ccc(O)cc1O	-5	-1	2	41	-1	-31	nt	nt
Cn1c(=O)[nH]c(=O)c2c1nc(N1CCNCC1)n2CCOc1ccccc1	1	8	11	3	-15	3	nt	nt
Cc1ccc(C)c(S(=O)(=O)N2CCCC2CNC(=O)C(=O)NCCN2CCOCC2)c1 (stereo not drawn)	nt	nt	nt	-12	nt	nt	nt	nt
O=C(Nc1cccc(NC(=O)c2cccs2)c1)c1ccc([N+](=O)[O-])o1	39*	0	64*	-69	nt	-5	8	72*
CCSc1nnc(NC(=O)c2cccc(OCc3c(C)noc3C)c2)s1	0	8	1	-25	-17	-45	nt	nt
CCOC(=O)c1c(C)nn(-c2ccc(NC(=O)c3c(C)noc3C)cc2)c1C	nt	nt	5	51	nt	-10	nt	nt
CC(=O)c1nn(-c2cccc(Br)c2)cc1C(=O)c1ccccc1	56*	14	-1	28	6	-17	0	-1
O=C(NCC1CCCO1)c1cccc(N2C(=O)C3C4C=CC(C4)C3C2=O)c1 (stereo not drawn)	96*	1	-6	-12	-4	-12	-6	-5
CCOC(=O)N1CCN(C(=O)c2cc(-c3ccc(OCC)cc3)nc3ccccc23)CC1	68*	20	24*	-13	78*	6	69*	94*
Cc1ccc(-n2[nH]c(=O)c(-c3ccccn3)c2C)cc1	-2	1	6	97*	-3	-181	nt	nt
CC1CN(S(=O)(=O)c2cccc(C(=O)NCCCn3ccnc3)c2)CC(C)O1 (stereo not drawn)	1	5	1	5	3	-22	nt	nt
COc1ccccc1C(=O)Nc1cc(-c2ccc(C)cc2)no1	nt	nt	10	-178	nt	-56	nt	nt
Cc1ccc(-c2ccc(S(=O)(=O)N3CC(C)OC(C)C3)cc2)cc1 (stereo not drawn)	nt	nt	0	-78	nt	0	nt	nt
Cc1ccc(C)c(S(=O)(=O)Nc2ccc3scnc3c2)c1	35*	20	17	-61	5	16	16	33*
SMILES	Ba/F3 V617F tox	BaF3 tox	IEC-6 cytotox	aSyn 5UTR inh	APP 5UTR inh	KLF5 inhibitor	BaF3 parental 2	JAK2V617F conf
Cc1nc(Nc2ccc3c(c2)OCCO3)c2oc3ccccc3c2n1	59*	7	20	-26	-15	-43	-5	3
Cc1cc(C)nc(Nc2cccc(C(F)(F)F)c2)n1	nt	nt	-15	-12	nt	-23	nt	nt
Cc1c(C#N)sc2nc(-c3ccccc3)nc(N3CCCC3)c12	95*	-1	7	10	10	14	-5	-2
Oc1nc(Nc2ccc(F)cc2)sc1/C=C1\C=Nc2ccccc21	-2	3	-2	-15	nt	-36	nt	nt
N=c1oc2cc(O)ccc2cc1C(=O)Nc1ccc(Cl)cc1	nt	nt	18	-126	nt	-42	nt	nt
CC1=CSC2=NC(=O)/C(=C/c3cccc(OC(=O)c4ccco4)c3)C(=N)N12	34*	4	2	-33	19	1	-3	-5
Cc1ccc(OCCOC(=O)Cn2nc(C)c([N+](=O)[O-])c2C)cc1	26*	8	3	-4	21	16	2	3
C=CCn1c(SCC(=O)c2ccc(O)c(O)c2)nnc1-c1ccccc1OC	34*	11	3	9	2	15	0	14
NC(=O)c1ccccc1NC(=S)NC(=O)CCc1ccccc1	47*	7	60*	11	71*	68*	18	91*
CCOC(=O)c1c(NC(=O)/C=C/C(=O)O)sc(C)c1-c1ccc(C(C)(C)C)cc1	28*	17	0	-34	-5	-7	16	43*
Cc1c(C(=O)OCC(C)C)[nH]c2c1C(=O)CC(c1cccs1)C2 (stereo not drawn)	24*	8	11	48	59*	37	59*	88*
CCc1ccccc1NC(=O)CN1C(=O)c2ccccc2S1(=O)=O	nt	nt	-6	-9	nt	-3	nt	nt
CCc1ccc(NC(=O)CCS(=O)(=O)c2ccc(Br)cc2)cc1	nt	nt	-1	13	nt	-10	nt	nt
Cc1ccccc1Oc1cc(-n2ncc(Cl)c(Cl)c2=O)ncn1	34*	9	-5	nt	95*	-20	100*	100*
O=C(Nc1cccc2c1[nH]c1ccccc12)C(F)(F)F	53*	17	-2	-1	4	10	4	52*
CCOc1cc(C(=O)Nc2ccc(N3CCN(S(C)(=O)=O)CC3)cc2)cc(OCC)c1OCC	100*	5	-5	7	-4	-11	-1	7
CNC(=O)c1nnsc1S(=O)c1ccc(Cl)cc1 (stereo not drawn)	44*	3	4	-49	86*	8	8	70*
O=C(Nc1nc(=O)c2ccccc2s1)c1ccccc1	29*	15	1	-157	-66	0	-3	-12
Cc1ccc(N2CC(NS(=O)(=O)c3cc(F)ccc3F)CC2=O)cc1C (stereo not drawn)	nt	nt	nt	12	nt	nt	nt	nt
